Pf Dd2 growth – blocks growth of Plasmodium falciparum Dd2 parasites. 94,000 compounds, 2.3% hits. P. falciparum Dd2 growth, SYBR Green, 72 h; active compounds read low. activity change, % at 10 µM. AID 1159554; in the data active = activity change below about -80%; inconclusive = no clear call, values can overlap the other calls
C diff HTS – C. difficile growth inhibition | Clostridium difficile clinical isolate growth, OD600, 24 h; active compounds read low | growth activity, negative = inhibition, % at 16 µg/mL (by protocol) | 86,000 compounds, 0.25% hits;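 active = mean growth activity at or below -80% and every replicate also at or below -80%; inconclusive = mean at or below -80% but some replicate above -80%; inactive = mean growth activity above -80%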;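 also: 0% = DMSO wells and -100% = levofloxacin 16 µg/mL wells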
T cruzi growth-1 – blocks T. cruzi growth in NIH3T3 culture; T. cruzi beta-gal in NIH3T3, GalScreen luminescence, 90 h; inhibition, % at 8.34 µM; 77,000 compounds, 5.9% hits;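 active = mean inhibition above about 93%, with at least 55% of replicates each passing it, limit read from the data, passing the limit was not always enough; inconclusive = only one of those two conditions holds; inactive = neither condition holds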
T cruzi growth-2 – Trypanosoma cruzi proliferation inhibition; AID 651739; T. cruzi beta-gal in NIH3T3, GalScreen luminescence, 90 h; 5,600 compounds, 72% hits; inhibition, % at 8.35 µM; shares compounds with T cruzi growth-1;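 active = mean replicate inhibition above about 95% and at least 55% of replicates individually reaching it, limit read from the data; inconclusive = only one of the two criteria is met; inactive = neither criterion is met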
T cruzi growth-3 – blocks T. cruzi growth in NIH3T3 host cells; inhibition, % at 2.09 µM; 5,600 compounds, 21% hits; AID 651740; T. cruzi beta-gal in NIH3T3, GalScreen luminescence, 90 h; shares compounds with T cruzi growth-1;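 active = mean inhibition above about 95%, with at least 55% of replicates also reaching it, limit read from the data; inconclusive = meets just one of the two conditions; inactive = meets neither condition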;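 also: plate controls were neutral control median for no effect and positive control median for full effect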
NIH3T3 tox – cytotoxicity in mouse NIH/3T3 fibroblasts; cytotoxicity (signal decrease), % at 8.35 µM; NIH/3T3 viability, CellTiter-Glo ATP luminescence, 90 h; 5,600 compounds, 14% hits; AID 651742; shares compounds with T cruzi growth-1;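 active = mean signal decrease across replicates above about 35% based on untreated-well scatter, with enough replicates individually passing, limit read from the data; inconclusive = no rule stated though some were filed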;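 also: 0% = median of neutral control wells and 100% = median of positive control wells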
NIH3T3 tox 2 – cytotoxicity in mouse NIH/3T3 fibroblasts | shares compounds with T cruzi growth-1 | inhibition, % at 24.9 µM | 5,600 compounds, 56% hits | NIH/3T3 viability, CellTiter-Glo ATP luminescence, 90 h | AID 651744;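 active = mean loss of cell viability signal at or above a set limit, and enough replicates individually reaching it; inconclusive = meets only the mean limit or only the replicate share; inactive = meets neither condition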;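 also: 0% = median of neutral control wells and 100% = median of positive control wells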
* marks the source's active call; other numbers are inactive results; ? = inconclusive; nt = no result given. Rows were chosen to be rich in hits. Some 6.7% of all compounds tested hit in one or more screens of this group.

SMILES	Pf Dd2 growth	C diff HTS	T cruzi growth-1	others
CCCC(=O)N1CC2(CN(C(=O)Nc3cccc(F)c3)C2)c2c(n(C)c3cc(OC)ccc23)[C@@H]1CO	-23	17	nt
CCCC#Cc1ccc([C@@H]2[C@@H](CO)N3CCCCN(S(=O)(=O)Cc4ccccc4)C[C@@H]23)cc1	-14	34	84
C[C@@H]1CCCCO[C@@H](CN(C)C(=O)c2ccncc2)[C@H](C)CN([C@H](C)CO)C(=O)c2cc(NC(=O)CCC(F)(F)F)ccc2O1	9	0	15
O=C(C1CC1)N1CC[C@@H]2[C@@H](CO)Nc3ccc(-c4cccc(F)c4)cc3[C@@H]21	-5	-22	109*	T cruzi growth-2=101*;T cruzi growth-3=83;NIH3T3 tox=-1;NIH3T3 tox 2=26*
C[C@@H]1CN([C@H](C)CO)C(=O)c2cc(C#CC3CCCCC3)cnc2O[C@@H]1CN(C)S(=O)(=O)c1ccccc1	-44	-2	?	T cruzi growth-2=106*;T cruzi growth-3=76;NIH3T3 tox=12;NIH3T3 tox 2=91*
C[C@H]1CCCCO[C@@H](CN(C)C(=O)NC2CCCCC2)[C@@H](C)CN([C@@H](C)CO)C(=O)c2cc(NS(=O)(=O)c3ccccc3)ccc2O1	-76	5	102*	T cruzi growth-2=80;T cruzi growth-3=36;NIH3T3 tox=10;NIH3T3 tox 2=11
COc1ccc(CNC(=O)C[C@@H]2C[C@@H]3c4cc(NC(=O)C5CCC5)ccc4O[C@@H]3[C@@H](CO)O2)cc1	2	3	-36
CC(C)CC#Cc1ccc2c(c1)O[C@@H](CN(C)C(=O)Nc1ccccc1)[C@H](C)CN([C@H](C)CO)S2(=O)=O	-43	2	121*	T cruzi growth-2=108*;T cruzi growth-3=93;NIH3T3 tox=23;NIH3T3 tox 2=88*
O=C(NC[C@@H]1[C@@H](c2ccccc2)[C@@H](CO)N1C(=O)C1CCC1)NC1CCCC1	14	-5	17
C[C@@H]1CN([C@@H](C)CO)S(=O)(=O)c2ccc(C3=CCCC3)cc2O[C@H]1CN(C)Cc1ccccc1	-56	8	80
COc1ccccc1-c1cnc2c(c1)C(=O)N([C@H](C)CO)C[C@H](C)[C@@H](CN(C)Cc1ccc(C(=O)O)cc1)O2	-14	-3	50
COCC(=O)N1CCC2(CC1)CN(Cc1cc(F)ccc1F)[C@@H](CO)c1[nH]c3cc(OC)ccc3c12	-53	nt	nt
O=C(N[C@@H]1CC[C@@H](CCNC(=O)C2CCOCC2)O[C@@H]1CO)c1ccccn1	14	1	33
COc1ccc(S(=O)(=O)N(C)C[C@@H]2OCCCC[C@@H](C)Oc3ccc(NC(=O)c4ccccc4)cc3C(=O)N([C@@H](C)CO)C[C@@H]2C)cc1	-79	32	85
O=C(C[C@H]1CC[C@H](NC(=O)C2CC2)[C@H](CO)O1)NCc1ccccc1Cl	8	-1	nt
COc1ccc(NC(=O)Nc2ccc3c(c2)C(=O)N([C@H](C)CO)C[C@H](C)[C@@H](CN(C)Cc2ccc4c(c2)OCO4)OCCCC[C@@H](C)O3)cc1	-65	9	54
COc1cccc(C#Cc2cnc3c(c2)C(=O)N([C@H](C)CO)C[C@@H](C)[C@H](CN(C)C(=O)C2CC2)O3)c1	-38	nt	32
Cc1noc(C)c1S(=O)(=O)Nc1ccc2c(c1)C(=O)N([C@H](C)CO)C[C@@H](C)[C@H](CN(C)C(=O)Nc1ccc3c(c1)OCO3)O2	11	nt	7
CC(C)C#Cc1ccc([C@@H]2[C@H](CO)N3C(=O)CN(C(=O)NC4CCCCC4)C[C@@H]23)cc1	-24	-12	nt
C[C@@H]1CN([C@H](C)CO)C(=O)c2c(c3ccccc3n2C)-c2ccccc2CO[C@@H]1CN(C)Cc1cccc(C(=O)O)c1	-2	-3	-88
COCC(=O)Nc1ccc2c(c1)C(=O)N(C)C[C@@H](OC)[C@@H](C)CN(Cc1cc(F)ccc1F)[C@@H](C)CO2	-59	nt	47
O=C(Nc1ccc(F)cc1)N1CCCCN2[C@H](CO)[C@H](c3ccc(C#Cc4ccccn4)cc3)[C@H]2C1	-69	-7	80
CC(=O)N(C)C[C@@H]1Oc2cc(C#Cc3ccccc3F)ccc2S(=O)(=O)N([C@H](C)CO)C[C@@H]1C	-46	-20	67
C[C@H](CO)N1C[C@H](C)[C@@H](CN(C)S(=O)(=O)c2cn(C)cn2)Oc2cc(C#Cc3cccc(F)c3)ccc2S1(=O)=O	-67	0	47
C[C@H](CO)N1C[C@H](C)[C@@H](CN(C)Cc2ccc(Oc3ccccc3)cc2)Oc2c(NS(=O)(=O)c3ccccc3)cccc2C1=O	-18	-9	nt
SMILES	Pf Dd2 growth	C diff HTS	T cruzi growth-1	others
COc1cccc(NC(=O)N(C)C[C@H]2Oc3cc(C#Cc4ccccc4)ccc3S(=O)(=O)N([C@H](C)CO)C[C@@H]2C)c1	-84*	1	94*	T cruzi growth-2=113*;T cruzi growth-3=89;NIH3T3 tox=24;NIH3T3 tox 2=21
C[C@@H]1CN([C@H](C)CO)C(=O)Cc2cc(NC(=O)Cc3ccccc3)ccc2O[C@H]1CN(C)C(=O)Nc1ccc(F)cc1	-3	-4	nt
Cc1ccc(S(=O)(=O)N[C@H]2CC[C@@H](CCNC(=O)Cc3ccccn3)O[C@H]2CO)cc1	-7	5	79
COc1ccccc1NC(=O)N[C@H]1CC[C@@H](CCn2cc(-c3ccccc3OC)nn2)O[C@H]1CO	-3	5	113*	T cruzi growth-2=69;T cruzi growth-3=41;NIH3T3 tox=-13;NIH3T3 tox 2=9
C[C@H]1CN([C@@H](C)CO)S(=O)(=O)c2ccc(C#Cc3ccccc3)cc2O[C@@H]1CN(C)S(=O)(=O)c1ccccc1F	-71	5	125*	T cruzi growth-2=98*;T cruzi growth-3=103*;NIH3T3 tox=-17;NIH3T3 tox 2=29*
COCC(=O)Nc1ccc2c(c1)C(=O)N(C)C[C@@H](OC)[C@@H](C)CN(Cc1ccncc1)[C@@H](C)CO2	0	nt	98*	T cruzi growth-2=61;T cruzi growth-3=-26;NIH3T3 tox=6;NIH3T3 tox 2=11
O=C(C[C@H]1CC[C@H](NC(=O)Nc2ccc(C(F)(F)F)cc2)[C@H](CO)O1)NCc1ccccn1	-10	-2	6
C[C@H](O)C#Cc1cnc2c(c1)C(=O)N([C@H](C)CO)C[C@@H](C)[C@H](CN(C)Cc1ccccn1)O2	5	0	1
Cc1cccc(S(=O)(=O)N(C)C[C@H]2OCc3ccccc3-c3c(n(C)c4ccccc34)C(=O)N([C@H](C)CO)C[C@H]2C)c1	-84*	nt	91
CCCNC(=O)N(C)C[C@@H]1Oc2ncc(/C=C/c3ccccc3)cc2C(=O)N([C@@H](C)CO)C[C@H]1C	-26	10	103*	T cruzi growth-2=98*;T cruzi growth-3=36;NIH3T3 tox=-4;NIH3T3 tox 2=4
C[C@H]1CN([C@@H](C)CO)S(=O)(=O)c2ccc(-c3ccc(C#N)cc3)cc2O[C@@H]1CN(C)C(=O)Nc1cc(F)ccc1F	-60	6	108*	T cruzi growth-2=92;T cruzi growth-3=41;NIH3T3 tox=32;NIH3T3 tox 2=75*
O=C(Cc1ccccc1)N1CC[C@@H]2[C@H](CO)Nc3ccc(C#Cc4ccccc4)cc3[C@@H]21	-75	-5	81
C[C@@H]1CN([C@@H](C)CO)C(=O)c2cc(NC(=O)Nc3ccc(F)cc3)ccc2O[C@@H](C)CCCCO[C@@H]1CN(C)S(=O)(=O)c1cccs1	-71	-3	-51
